SKKanGAS inh = blocks kanamycin growth of S. pyogenes SKKanGAS strain | actives 1.3% (n = 300,000) | inhibition, % at 7.5 µM | AID 1662 | BacTiter-Glo, 6 h;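 active = mean replicate score, as percent of positive control median, at least 50; inconclusive = mean below 50 but one replicate at or above 50; inactive = mean and every replicate below 50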;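 note: strain carries kanamycin resistance gene driven by streptokinase promoter and grows in 40 µg/ml kanamycin; loss of luminescence reflects streptokinase promoter inhibition or plain growth inhibition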
TPT1 inh = blocks Candida albicans tRNA 2'-phosphotransferase; recombinant caTPT1, FP RNA substrate dephosphorylation; inhibition, % at 5 µM; actives 0.81% (n = 300,000);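 active = inhibition above the mean of all tested compounds plus 3 SD, set per screening campaign, cut at about 24% in these data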
Rtt109 HAT inh = inhibitors of Candida albicans Rtt109/Vps75 histone acetyltransferase; purified Rtt109/Vps75, ThioGlo CoA-SH fluorescence, 4 h; inhibition, % at 34.9 µM; AID 540336; Q5AAJ8; actives 0.16% (n = 330,000);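 active = inhibition of at least 50% in every replicate; inconclusive = best replicate reaches 50% inhibition but some replicates fall short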
Target sequence (Q5AAJ8 whole entry, looked up): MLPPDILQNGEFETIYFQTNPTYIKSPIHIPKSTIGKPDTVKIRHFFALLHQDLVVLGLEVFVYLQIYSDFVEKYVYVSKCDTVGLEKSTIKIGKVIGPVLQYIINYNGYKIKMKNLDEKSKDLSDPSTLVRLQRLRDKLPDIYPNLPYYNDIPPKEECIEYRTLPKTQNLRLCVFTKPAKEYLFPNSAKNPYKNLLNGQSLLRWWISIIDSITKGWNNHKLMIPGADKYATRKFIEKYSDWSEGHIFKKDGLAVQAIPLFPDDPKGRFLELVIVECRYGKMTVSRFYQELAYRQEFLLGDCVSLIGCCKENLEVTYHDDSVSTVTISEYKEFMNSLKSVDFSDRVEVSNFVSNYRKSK
Platelet DG rel = modulates dense granule release in human platelets; human platelet-rich plasma, SFLLRN dense granule ATP release, luminescence; inhibition, %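 (compounds screened at 7.5 µM in platelet-rich plasma)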; actives 0.22% (n = 300,000); AID 1663;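 active = mean replicate score, as percent of positive control, at or above 50; inconclusive = mean below 50 but at least one replicate at or above 50; inactive = mean and every replicate below 50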
WT yeast gro inh = growth inhibition of WT yeast, mitochondrial fusion screen | inhibition, % at 10 µM | actives 2.1% (n = 190,000) | mitochondrial fusion phenotypic screen, WT strain; in the data active = inhibition above about 58%; tested in S. cerevisiae
PHOSPHO1 inh = inhibitors of human PHOSPHO1 phosphatase | Q8TCT1 | recombinant PHOSPHO1, absorbance phosphatase assay | inhibition, % at 13.3 µM | actives 1.1% (n = 290,000) | AID 1565; in the data active = inhibition above about 60%
Target sequence (Q8TCT1 whole entry, looked up): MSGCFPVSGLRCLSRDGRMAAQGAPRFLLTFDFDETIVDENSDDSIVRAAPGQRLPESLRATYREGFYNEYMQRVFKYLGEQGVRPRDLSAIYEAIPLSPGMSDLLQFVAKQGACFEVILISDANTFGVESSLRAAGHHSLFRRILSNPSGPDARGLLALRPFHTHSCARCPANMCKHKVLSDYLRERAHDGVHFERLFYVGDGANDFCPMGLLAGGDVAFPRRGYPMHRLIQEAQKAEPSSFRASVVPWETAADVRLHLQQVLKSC
caTPT1 confirm = TPT1 (C. albicans) inhibition, confirmation; shares compounds with TPT1 inh; recombinant caTPT1, fluorescence polarization, RNase T1 coupled; inhibition, % at 5 µM; actives 74% (n = 2,400); AID 2149;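 active = inhibition above the primary screen limit, the mean inhibition of all tested compounds plus 3 SD, cut at about 25% in these data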
RNase T1 counter = RNase T1 inhibition in TPT1 counter-screen | shares compounds with TPT1 inh | RNase T1 cleavage, fluorescence polarization, 1536-well | inhibition, % at 5 µM | actives 83% (n = 2,400) | AID 2153;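 active = inhibition above the solvent-only control well mean plus 3 SD, limit set per screening run, cut at about 23% in these data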;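 note: inhibitors block cleavage so intact labeled substrate keeps polarization high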
Target sequence (P00651 whole entry, looked up): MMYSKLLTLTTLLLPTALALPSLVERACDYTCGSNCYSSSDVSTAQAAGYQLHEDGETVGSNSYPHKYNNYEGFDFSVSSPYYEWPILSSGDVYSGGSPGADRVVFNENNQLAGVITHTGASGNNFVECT
Large screens that a line does not name were inactive (follow-up assays come after a bar, where shown). Hits are enriched below; roughly 3.9% of the tested compounds scored in any of these assays.

O=C(COc1coc(CN2CCCc3ccccc32)cc1=O)Nc1ccc([N+](=O)[O-])cc1	TPT1 inh 32.1 (no result: WT yeast gro inh, PHOSPHO1 inh) | caTPT1 confirm inactive | RNase T1 counter inactive
Oc1sc(C=Nc2ccc(F)cc2)c2ccccc12	TPT1 inh 128, PHOSPHO1 inh 65 | caTPT1 confirm 110 | RNase T1 counter 109
COc1ccc2c(c1)CCCC21NC(=O)N(CC(=O)N2CC(C)OC(C)C2)C1=O (centres undefined)	none (no result: SKKanGAS inh, TPT1 inh, Platelet DG rel, WT yeast gro inh, PHOSPHO1 inh)
Cc1c(O[C@@H]2O[C@H](CO)[C@@H](O)[C@H](O)[C@H]2O)c(CO)c(O[C@@H]2O[C@H](CO)[C@@H](O)[C@H](O)[C@H]2O)c2c1O[C@@H](c1ccccc1)C[C@@H]2O	none (no result: SKKanGAS inh, TPT1 inh, Platelet DG rel, WT yeast gro inh, PHOSPHO1 inh)
O=C1c2cccc3cccc(c23)C(=O)N1c1ccc(O)cc1	none (no result: WT yeast gro inh)
CC(C)/C=C1\CC/C(=C\c2ccc(N(C)C)cc2)C1=O	TPT1 inh 121 | caTPT1 confirm 121 | RNase T1 counter 118
O=C(O)c1cc(N=Cc2c(O)c3ccccc3oc2=O)ccc1O	none (no result: TPT1 inh, WT yeast gro inh)
O=[N+]([O-])c1ccccc1CNc1ccc(F)c(Cl)c1	none
C=CC[n+]1c(-c2ccc(OC)c(OC)c2)csc1NNC(=O)Nc1ccccc1	TPT1 inh 25 | caTPT1 confirm inactive | RNase T1 counter inactive
COc1nn(-c2nc(-c3ccccc3)cc(C(F)(F)F)n2)cc1[N+](=O)[O-]	TPT1 inh 55 | caTPT1 confirm inactive | RNase T1 counter inactive
CCN(CC)c1ccc(/C=N/Nc2nc3ccccc3[nH]2)c(O)c1	SKKanGAS inh 94.1, TPT1 inh 34.5 | caTPT1 confirm inactive | RNase T1 counter inactive
COCCCn1c(=O)/c(=C\c2ccccc2OC(C)C)s/c1=C(/C#N)C(=O)Nc1ccc(C(=O)O)cc1	SKKanGAS inh 54, TPT1 inh 39, Platelet DG rel inconclusive (no result: WT yeast gro inh) | caTPT1 confirm inactive | RNase T1 counter 58
CCC(C)c1ccc(C(CC)NC(=O)C2CCCO2)cc1 (centres undefined)	none (no result: WT yeast gro inh)
O=C1c2cccc3c(N4CCCCC4)ccc(c23)C(=O)N1c1ccc(O)cc1	TPT1 inh 72 (no result: SKKanGAS inh) | caTPT1 confirm 61 | RNase T1 counter 61
Cc1ccc2nc(N/N=C\c3ccc([N+](=O)[O-])o3)nc(-c3ccccc3)c2c1	SKKanGAS inh 100, TPT1 inh 52 | caTPT1 confirm 49 | RNase T1 counter 44
CC(C)OCCCn1c(-c2ccco2)nc2nc3ccccc3nc21	TPT1 inh 25.8 | caTPT1 confirm inactive | RNase T1 counter 24.1
COc1ccc(-n2nc3c(N4CCC(C(=O)N5CCC(C)CC5)CC4)nnc(C)c3c2C)cc1	TPT1 inh 79.0, Rtt109 HAT inh inconclusive (no result: WT yeast gro inh) | caTPT1 confirm 71.9 | RNase T1 counter 81.1
Cc1cccc2sc(NC(=O)C3CCCN(S(=O)(=O)c4cccc5nonc45)C3)nc12 (centres undefined)	TPT1 inh 43.4 | caTPT1 confirm 39.0 | RNase T1 counter 48.8
CCN(CC)c1ccc(/C=N/NC(=O)c2ccco2)c(O)c1	TPT1 inh 26.6 (no result: SKKanGAS inh, WT yeast gro inh) | caTPT1 confirm 47.6 | RNase T1 counter 59.4
Cc1ccccc1-c1nc2cc(N)ccc2o1	none
Cc1ccc(C(=O)/C=C/c2ccc(-c3ccc(C)cc3)o2)cc1	TPT1 inh 39 | caTPT1 confirm 72 | RNase T1 counter 79
CC1CCc2sc(C(=O)NNC(=O)c3ccncc3)cc2C1 (centres undefined)	none (no result: WT yeast gro inh, PHOSPHO1 inh)
CCOC(=O)c1sc(NC(=O)C2CC(=O)N(c3ccccc3OC)C2)nc1C (centres undefined)	none (no result: SKKanGAS inh, TPT1 inh, Platelet DG rel, WT yeast gro inh, PHOSPHO1 inh)
O=C(NC(=S)N1CCCCC1c1cccnc1)c1ccc(Br)cc1 (centres undefined)	none (no result: WT yeast gro inh)
c1cncc(-c2nnc3sc(-c4ccco4)nn23)c1	none (no result: Rtt109 HAT inh)
CC(C)Oc1ccc(C2NC(=O)c3ccccc3O2)cc1 (centres undefined)	none (no result: Rtt109 HAT inh, WT yeast gro inh, PHOSPHO1 inh)
O=C1CCCC/C1=C\Nc1ccc(S(=O)(=O)Nc2cnc3ccccc3n2)cc1	TPT1 inh 55 (no result: WT yeast gro inh) | caTPT1 confirm 33 | RNase T1 counter 45
Oc1c(C=Nc2ccccc2)sc2ccccc12	TPT1 inh 100 | caTPT1 confirm 127 | RNase T1 counter 130
COc1ccc(CNC(=O)CN2C(=O)COc3ccc(S(=O)(=O)NC4CCCC4)cc32)cc1	none (no result: Rtt109 HAT inh, WT yeast gro inh)
COc1ccc(S(=O)(=O)N2CCC(C(=O)NCc3ccncc3)CC2)cc1OC	none (no result: WT yeast gro inh)
CC(C)NC(=O)C1CCN(C2CCN(C(=O)/C=C/c3cccs3)CC2)CC1	TPT1 inh 25 (no result: WT yeast gro inh) | caTPT1 confirm inactive | RNase T1 counter inactive
CSCC[C@H](NC(=O)C1CCC(CNC(=O)[C@@H]2CCCN2C(=O)OC(C)(C)C)CC1)C(=O)O (some centres undefined)	none (no result: TPT1 inh, WT yeast gro inh)
CN(C)c1ccc(C(=O)Nc2nnc(C3=COCCO3)o2)cc1	none
O=[N+]([O-])c1ccc(/C=N/Nc2ccc3ccccc3c2)o1	TPT1 inh 32 | caTPT1 confirm 39 | RNase T1 counter 47
CCCCCCSc1cccc(-c2nc3ccc(C)cn3c2NC2CCCCC2)c1	none (no result: WT yeast gro inh, PHOSPHO1 inh)
Cn1nc(C(=O)NNC(=O)c2cccc(Cl)c2)c2ccccc2c1=O	none (no result: SKKanGAS inh, TPT1 inh, Platelet DG rel, WT yeast gro inh, PHOSPHO1 inh)
CCOC(=O)Cc1cc(=O)n(-c2nc3ccccc3s2)[nH]1	TPT1 inh 28 | caTPT1 confirm inactive | RNase T1 counter 24
CCCN1C(=O)/C(=C/c2ccc(N3CCOCC3)cc2)NC1=S	TPT1 inh 138 | caTPT1 confirm 143 | RNase T1 counter 139
CCN(CC(=O)NCc1cccs1)C(=O)c1ccc(-c2cccc(C(F)(F)F)c2)o1	none (no result: WT yeast gro inh, PHOSPHO1 inh)
CCCN(C(=O)CSc1ccccc1C(=O)O)C1CCS(=O)(=O)C1 (centres undefined)	none (no result: SKKanGAS inh, TPT1 inh, Platelet DG rel, WT yeast gro inh, PHOSPHO1 inh)
CCN(CC)c1ccc(C=C2C(=O)OC3(CCCC3)OC2=O)cc1	TPT1 inh 29 | caTPT1 confirm 140 | RNase T1 counter 142
COc1cc(/C=C/[N+](=O)[O-])ccc1OC(=O)/C=C/c1ccc(F)cc1	none (no result: WT yeast gro inh)
COc1cccc(/C=N/Nc2ccc([N+](=O)[O-])cc2)c1O	TPT1 inh 37 (no result: WT yeast gro inh) | caTPT1 confirm 57 | RNase T1 counter 68
COc1ccc(CCNC(=O)COC(=O)CSc2ccc(C(N)=O)cc2[N+](=O)[O-])cc1OC	none (no result: SKKanGAS inh, TPT1 inh, Platelet DG rel, WT yeast gro inh, PHOSPHO1 inh)
CCN(CC)c1ccc(/C=N/N=C(c2ccccc2)c2ccccc2)c(O)c1	TPT1 inh 36.1 | caTPT1 confirm 98.2 | RNase T1 counter 104.2
COC(=O)CSCc1nc2ccccc2[nH]c1=O	TPT1 inh 64 | caTPT1 confirm 61 | RNase T1 counter 72
C=CCOc1ccccc1CN1CCC(Oc2cc(C(=O)NC3CC3)ccc2OC)CC1	none (no result: TPT1 inh, WT yeast gro inh)
Cc1csc(NC(=O)c2ccccc2)n1	none (no result: WT yeast gro inh)
O=C(N/N=C/c1c(O)ccc2ccccc12)c1cccnc1	TPT1 inh 64 (no result: WT yeast gro inh) | caTPT1 confirm 99 | RNase T1 counter 98

Screens from PubChem BioAssay.
